We go through 60 compounds from PubChem BioAssay AID463173 (ICCB-Longwood Screening Facility, Harvard Medical School, 2010).

Hit rate of the full screen: of about 52,000 compounds, about 4,300 (8.3%) were called active. No stated cut-off is given here; in the data, active means survival mostly below about 52% (no sharp cut-off); inactive means mostly above about 56%. What follows is part of a selection rich in actives, with near analogues and random picks from the rest.

This experiment concerns DeltatarO mutant. The experiment is described as follows: S. aureus survival, RN4220 and DeltatarO strains – OD600, teichoic acid synthesis inhibitors, primary screen (AID 463173). The settings on record: S. aureus RN4220 wild type/DeltatarO growth, OD600, 18 h, active compounds read low, screened at 18.75 µg/mL (by protocol).
As to `CC1=C(C(=O)Nc2ccccc2C)C(c2ccncc2)n2nc(SCc3ccccc3Cl)nc2N1` (stereo not given), the survival is 62% (inactive). For `Cc1ccc(Nc2nc(C(=O)N3CCC(C)CC3)cs2)cc1` the value was 91% (inactive). For the compound `Oc1c(C(c2ccccc2F)N2CCC3(CC2)OCCO3)sc2nc(-c3ccco3)nn12` (stereo not given), the survival was 102% (inactive). With `COc1cccc(C2=CC(c3ccc(OC)c(OC)c3OC)n3ncnc3N2)c1` (stereo not given), the survival is 91% (inactive).

In the case of `Cc1ccc(-c2noc(-c3ccc(NCc4cccnc4)c([N+](=O)[O-])c3)n2)cc1`, the survival is 104% (inactive). With `CCCC12CN3CC(C)(CN(C1)C3c1ccc(CC)cc1)C2=O` (stereo not given), the survival is 87% (inactive). For `CCC(=O)N1c2ccccc2CC1C(=O)NCCc1ccc(C)cc1` (stereo not given), the survival is 75% (inactive). As for `COc1cccc(-c2nc(S(=O)(=O)c3ccc(Cl)cc3)c(NCc3ccccc3)o2)c1`, the figure is 180% (inactive); as for `CCOc1ccc(CNC(=O)Cc2ccc(NC(=O)N3CCCCc4ccccc43)cc2)cc1OC`, 85% (inactive); as for `Cc1cccc(C)c1NC(=O)c1oc2c(c1C)-c1nn(Cc3ccccc3)cc1CC2`, 23% (active). Consider `Cc1ccc(NC(=O)CSc2nnc(C)s2)c(C)c1`, for which the survival was 67% (inactive). As for `O=C(NCCSCc1ccccc1)C1CCN(S(=O)(=O)Cc2ccccc2)CC1`, the figure is 66% (inactive). As for `Cc1c(Cl)cccc1-n1ncc(C(=O)N2CCc3ccccc3C2)c1C1CCN(C(=O)OC(C)(C)C)CC1`, the figure is 85% (inactive); as for `C=CCNCc1cccn1-c1ccccc1`, 76% (inactive); as for `O=C1CN(C(=O)COc2ccc(Cl)cc2)C(c2ccc(F)cc2)c2cc(Br)ccc2N1` (stereo not given), 36% (active).

Turning to `CC1CCN(S(=O)(=O)c2ccc3c(c2)N(CC(=O)N2CCN(c4ccc(Cl)cc4)CC2)C(=O)CO3)CC1`, the survival was 62% (inactive). With `COC(=O)c1ccc(CSc2nc3c([nH]c4ccccc43)c(=O)n2-c2cccc(Cl)c2)o1`, the survival is 79% (inactive).

Consider `CCOC(=O)C(=O)Nc1c(C(=O)Nc2cccc(F)c2)oc2ccccc12`, for which the survival was 97% (inactive). Consider `Cc1ccc(Cl)cc1NC(=O)Cn1c(=O)n(Cc2ccc(C(=O)NCc3ccc4c(c3)OCO4)cc2)c(=O)c2ccccc21`, for which the survival is 90% (inactive). Consider `CC1CCCCN1C(=O)CSc1nc2ccccc2c(=O)[nH]1` (stereo not given), for which the survival was 82% (inactive). `Cc1ccc2occ(CC(=O)Nc3nnc(C(C)C)s3)c2c1`: the survival was 70% (inactive).

On to `COc1cccc(N2CCN(c3ncnc4onc(-c5ccc(F)cc5)c34)CC2)c1`, for which the survival is 83% (inactive). For `CCOC(=O)c1cc(S(=O)(=O)Nc2ccc(OC)c(Cl)c2)[nH]n1` the value was -4% (active); for `Cc1ccc(/C=C/c2onc(C)c2S(=O)(=O)N2CCC(C(=O)NCc3ccco3)CC2)cc1`, 74% (inactive).

Regarding `Cn1cnc2c(=O)oc3ccc(S(=O)(=O)N4CCN(c5ccccc5)CC4)cc3c21`, the survival is 77% (inactive). Turning to `Cc1nn(-c2ccccc2)c2c1N(CC(=O)N1CCN(c3ccc(F)cc3)CC1)C(=O)CS2`, the survival is 81% (inactive). As to `COc1ccccc1Cn1cc(C(=O)c2ccccc2)c(=O)c2cc(OC)c(OC)cc21`, the survival was 23% (active). For `CCOC(=O)c1cc(-c2ccccc2)n(-c2cccc(C(=O)Nc3ccc(OC)cc3)c2)c1C` the value was 83% (inactive); for `CCOc1ccc(CNC(=O)c2cccc(NC(=O)N3CCSc4ncccc43)c2)cc1OC`, 92% (inactive); for `CC(C)(C)C(=O)NCCc1nc2ccccc2n1CCCCOc1ccc(Cl)cc1`, 18% (active). As for `Cc1ccc(Nc2nc(N)nc(CSc3nccn3C)n2)cc1`, the figure is 93% (inactive); as for `O=C(/C=C/c1ccco1)Nc1ccc(Cl)c(-c2nc3cc(Cl)ccc3o2)c1`, 65% (inactive); as for `COc1ccc(NC(=O)c2oc3ccccc3c2NC(=O)c2cc(=O)c3cc(Cl)ccc3o2)cc1`, 54% (inactive).

Regarding `O=C(COc1ccccc1[N+](=O)[O-])N1CCC(c2nc3ccccc3o2)CC1`, the survival is 79% (inactive). As for `COc1cc(C(=O)N(Cc2ccc(N(C)C)cc2)CC2CCCO2)cc(OC)c1OC` (stereo not given), the figure is 47% (active); as for `O=C(CCS(=O)(=O)c1cccc2nonc12)Nc1cccc(F)c1`, 67% (inactive); as for `COc1cccc(OCc2cc(=O)n3c(-c4ccccc4)csc3n2)c1`, 74% (inactive).

Consider `Cc1ccc(-n2c(=O)c3ccc(C(=O)NCc4ccccc4Cl)cc3n(CC(=O)Nc3ccc(C)cc3C)c2=O)cc1`, for which the survival is 79% (inactive). For `CC(C)C(OC(=O)c1cccs1)C(=O)NC1CCCC1` (stereo not given) the value was 96% (inactive). As to `COc1ccc(C2CC(=O)N(CC(=O)Nc3cc(C)ccc3C)c3ccccc3S2)cc1` (stereo not given), the survival is 79% (inactive). As for `CC(=O)Nc1cc(-c2ccc(Cl)cc2)[nH]n1`, the figure is 106% (inactive); as for `CCN(c1ccccc1)S(=O)(=O)c1ccc(NC(=O)c2cc(=O)c3ccccc3o2)cc1`, 63% (inactive); as for `CCCN1CCN(C(=O)Cn2ncc3c4ccccc4n(Cc4cccc(Cl)c4)c3c2=O)CC1`, 72% (inactive). For `COC(=O)c1ccc(NC(=O)CN(Cc2ccccc2)S(=O)(=O)c2ccc(Cl)cc2)cc1` the value was 40% (active). As for `CCc1cccc(NC(=O)C(Cc2ccccc2)NS(=O)(=O)c2ccc3c(c2)c(=O)n(C)c(=O)n3C)c1` (stereo not given), the figure is 54% (inactive); as for `Cc1ccccc1C(=O)Nc1ccc(-c2nc3ccccc3o2)cc1`, 101% (inactive). As to `CCOC(=O)/C(C#N)=C/C1=C(N)CC(C)(C)OC1`, the survival is 95% (inactive). As for `CCCCn1c(SCC(=O)NCCCOC)nc2c(sc3ccccc32)c1=O`, the figure is 128% (inactive); as for `COc1ccc(CC(=O)NCc2nc3cccnc3n2Cc2ccc(C)cc2)cc1`, 92% (inactive).

For the compound `Cc1ccc(CCNC(=O)c2cc3cc4cc(C)ccc4nc3s2)cc1`, the survival is 46% (active). For `CC(=O)Nc1ccc(N(C(=O)Cn2nnc3ccccc32)C(C(=O)NCc2ccccc2)c2ccc(C)cc2)cc1` (stereo not given) the value was 38% (active); for `O=C(c1ccccc1/S(=N/S(=O)(=O)c1ccccc1)N1CCOCC1)N1CCOCC1` (stereo not given), 75% (inactive); for `COc1ccccc1NC(=O)COc1ccc(-c2nn(C)c(=O)c3ccccc23)cc1`, 37% (active). For `CCOC(=O)c1ccc(Nc2nc(C)cc(C)n2)cc1` the value was 85% (inactive); for `Cc1ccc2nc(NS(=O)(=O)c3ccc(Cl)cc3)c(Nc3ccc(C(=O)O)cc3)nc2c1`, 109% (inactive); for `Cc1oc(-c2ccc(C(=O)N(C)Cc3ccccc3)cc2)nc1CN1CCc2ccccc21`, 119% (inactive). On to `O=C(Nc1nnc(S(=O)(=O)N2CCCc3ccccc32)s1)c1cccc(Cl)c1`, for which the survival was 3% (active). For `CCOc1ccc2nc(Cl)c(C3CC(c4ccc(OC)cc4)=NN3S(C)(=O)=O)cc2c1` (stereo not given) the value was 127% (inactive); for `Cc1ccc(N2C(=O)CS(=O)(=O)C23C(=O)N(Cc2ccccc2F)c2ccccc23)cc1Cl` (stereo not given), 60% (inactive). For `COc1ccc(NC(=O)CCn2c(=O)c3cccn3c3ccccc32)c(OC)c1` the value was 47% (active).
